Source: the supplement of paper PMC7156485
± gives the standard deviation of the averaged measurements.

system: HCC1569; assay: cell number relative to DMSO (% of DMSO); higher = more cells (less growth inhibition / toxicity); conditions: concentration: 10 µM; 24 h
Procedure, shortened: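 Compounds were applied at 10 µM for 24 h at 37 °C, in triplicate, to HCC1569 and TDF cells. The cells were then fixed and stained for H1.0, and nuclei were counterstained with DAPI. Nuclear H1.0 intensity or cell number is reported relative to the plate control as a percent, taking the median of replicates. Smoothing for positional effects was applied to HCC1569 values only.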
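Further: TDF denotes transformed human dermal fibroblasts of mesenchymal origin.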

`CC[N+](CC)(CC)CCOc1cccc(OCC[N+](CC)(CC)CC)c1OCC[N+](CC)(CC)CC.[I-].[I-].[I-]` [Gallamine triethiodide] was tested. Which cell number did it give?
The cell number was 101.

For `O=C1CN(N=Cc2ccc(-c3ccc([N+](=O)[O-])cc3)o2)C(=O)[N-]1.[Na+]` [Dantrolene sodium], which cell number is on record?
The cell number was 100.

Which cell number does the source give for `CC(=O)C1(O)CCC2C3CCC4=CC(=O)CCC4(C)C3CCC21C` (centres undefined) [17- Hydroxyprogesterone] here?
The cell number was 104.

`Cc1cc(O)c2c(c1)C(=O)c1cc(O)cc(O)c1C2=O` [Emodin] was tested. Which cell number did it give?
The cell number was 98.4 ± 1.2.

With `COc1cc2ncnc(Nc3cccc(Cl)c3)c2cc1OC` as the compound, how does the cell number read?
Its cell number is 83.8.

For `Cc1ccc(F)c(NC(=O)Nc2ccc(-c3cccc4[nH]nc(N)c34)cc2)c1`, which cell number is on record?
Its cell number is 92.4.

`CC1CNCCN1S(=O)(=O)c1cccc2cnccc12.Cl.Cl` (centres undefined) was tested. Which cell number did it give?
The cell number was 101.

`CN(C)CCCn1cc(C2=C(c3c[nH]c4ccccc34)C(=O)NC2=O)c2ccccc21` [Bisindolylmaleimide I] was tested. Which cell number did it give?
The cell number was 85.8.

For `COC1C(OC(N)=O)C(O)C(Oc2ccc3c(O)c(NC(=O)c4ccc(O)c(CC=C(C)C)c4)c(=O)oc3c2C)OC1(C)C.[Na+]` (centres undefined) [Novobiocin.Na], which cell number is on record?
Its cell number is 103.

With `COc1ccc2nc(S(=O)Cc3ncc(C)c(OC)c3C)[nH]c2c1` (centres undefined) [Omeprazole] as the compound, how does the cell number read?
Its cell number is 100.

Which cell number does the source give for `CC(=O)N[C@@H](CS)C(N)=O` here?
The cell number was 109.

Which cell number does the source give for `COc1ccc(S(=O)(=O)Nc2cc(Cl)cc(Cl)c2OC)cc1N1CCNCC1.Cl` here?
The cell number was 100.

How did the cell number turn out when `O=C(O)CCCCC1CCSS1` (racemic) was run?
The cell number was 104.

`CC(C)(C)c1ccc(S(=O)(=O)Nc2ccc(-n3ccnc3)cc2)cc1` [Stem-Cell Factor/c-Kit Inhibitor, ISCK03] was tested. Which cell number did it give?
Its cell number is 100.

`Cl.Fc1ccc(C(OCCCc2cnc[nH]2)c2ccc(F)cc2)cc1` was tested. Which cell number did it give?
The cell number was 99.8.

How did the cell number turn out when `CCCCCC=CCC=CCC=CCCCCCCC(=O)O` [Dihomo-γ-linolenic acid] was run?
Its cell number is 99.6.

With `CCCCOC(=O)NC(=O)C1c2ccccc2Oc2ccccc21` [butyl 9H-xanthen-9-ylcarbonylcarbamate] as the compound, how does the cell number read?
Its cell number is 102.

`O=c1c(-c2ccc(O)cc2)coc2cc(OC3OC(CO)C(O)C(O)C3O)ccc12` (centres undefined) [Daidzin] was tested. Which cell number did it give?
The cell number was 95.7.

How did the cell number turn out when `Nc1ccc(O)c(C(=O)O)c1` [5-Aminosalicylic acid] was run?
The cell number was 107.

Which cell number does the source give for `COc1ccc2c3c1OC1CC(O)C=CC31CCN(C)C2` (centres undefined) [Galanthamine] here?
Its cell number is 101.

`O=C(O)c1cc(N(Cc2ccccc2O)Cc2cc(O)ccc2O)ccc1O` [Lavendustin A] was tested. Which cell number did it give?
The cell number was 105.

`COc1cc2c3cc1Oc1cc(ccc1O)CC1c4c(cc(OC)c(O)c4Oc4ccc(cc4)CC3N(C)CC2)CC[N+]1(C)C` (single isomer, unassigned; (+)) [(+)-Tubocurarine chloride] was tested. Which cell number did it give?
Its cell number is 103.

How did the cell number turn out when `COc1ccc(C=C2c3ccccc3C(=O)c3ccccc32)cc1O` [10-(3-hydroxy-4-methoxybenzylidene)-9(10H)-anthracenone] was run?
Its cell number is 62.7.

For `O=c1c(-c2ccc(O)cc2)coc2cc(O)ccc12` [Daidzein], which cell number is on record?
Its cell number is 101 ± 2.1.

Which cell number does the source give for `NC(=S)NCCCC(N)C(=O)O` (centres undefined) [Thiocitrulline] here?
Its cell number is 104.

With `CN(C)CCC(c1ccc(Cl)cc1)c1ccccn1.O=C(O)C=CC(=O)O` (racemic) as the compound, how does the cell number read?
The cell number was 96.1.

For `CCCCCC=CCC(O)C=CC=CC=CC(O)CCCC(=O)O` [5(S),12(S)-DIHETE all trans], which cell number is on record?
Its cell number is 101.

Which cell number does the source give for `CN(C)c1ccc(O)c2c1CC1CC3C(N(C)C)C(=O)C(C(N)=O)=C(O)C3(O)C(=O)C1=C2O.Cl` (centres undefined) [Minocycline hydrochloride] here?
The cell number was 99.

With `Cl.NCCCC(N)(C(=O)O)C(F)F` (racemic) [DL-alpha-Difluoromethylornithine hydrochloride] as the compound, how does the cell number read?
The cell number was 98.5.

With `Nc1ccc(C(=O)O)c(O)c1` [4-Aminosalicylic acid] as the compound, how does the cell number read?
Its cell number is 105.

Which cell number does the source give for `COc1cccc2c1C(=O)c1c(O)c3c(c(O)c1C2=O)CC(O)(C(=O)CO)CC3OC1CC(N)C(O)C(C)O1.Cl` (centres undefined) [Doxorubicin.HCl] here?
Its cell number is 59.6 ± 3.9.

Which cell number does the source give for `CCn1cc(C(=O)O)c(=O)c2cc(F)c(N3CCNCC3)nc21` [Enoxacin] here?
Its cell number is 105.

`NC(=O)c1ncn(C2OC(CO)C(O)C2O)c1O` (centres undefined) [Mizoribine] was tested. Which cell number did it give?
Its cell number is 101.

With `CCC(C)n1ncn(-c2ccc(N3CCN(c4ccc(OCC5COC(Cn6cncn6)(c6ccc(Cl)cc6Cl)O5)cc4)CC3)cc2)c1=O` (centres undefined) [Itraconazole] as the compound, how does the cell number read?
The cell number was 79.5.

How did the cell number turn out when `CCN(c1nc(N)c(C(=O)N=C(N)N)nc1Cl)C(C)C` [5-(N-Ethyl-N-isopropyl)amiloride] was run?
The cell number was 103.

`CC(C)[N+]1(C)C2CCC1CC(OC(=O)C(CO)c1ccccc1)C2.[Br-]` (centres undefined) [Ipratropium.Br] was tested. Which cell number did it give?
The cell number was 102.

How did the cell number turn out when `COc1c2c(nc3ccccc13)OC(C(C)(O)CO)C2` (centres undefined) [Dubinidine] was run?
Its cell number is 102 ± 7.2.

`COc1cccc2c1C1CN(CCCCn3c(=O)[nH]c4c(sc5ncc(-c6ccccc6)nc54)c3=O)CC1CO2.Cl` (centres undefined) [Fiduxosin hydrochloride] was tested. Which cell number did it give?
The cell number was 88.8.

Which cell number does the source give for `COc1ccc(C=Cc2cc(OC)cc(=O)o2)cc1` [Yangonin] here?
Its cell number is 98.9.
